Test results reported in PubChem BioAssay (Tox21).
Several values for one entry are separate records, joined by “and”; a condition that tells them apart may be missing. Identical values can stand only once. Records with an inconclusive call do not appear. The source holds several records for some structures; these can differ, active in one and inactive in another. Activity calls are given as the source filed them. Unless noted, calls come from the whole dose curve; as a rule, active = well fitted curve in the direction sought with a large enough effect in the repeat runs; inconclusive = weak or mixed curves; inactive = no such curve, though single readings can be large; an effect the other way counts as inactive or inconclusive.

Assays:
[1] = qHTS assay to identify small molecule agonists of the hypoxia (HIF-1) signaling pathway - cell viability counter screen (AID 1224844; calls by dose curve; note: nearly all actives have a fitted effect of over 50% in size; note: potency is the fitted concentration of half-maximal effect)
Summary of the method: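 Tox21 10K compounds were added to HRE-bla ME-180 cells (0.5% dialyzed FBS) and incubated 17 hrs at 37C; ATP-based CellTiter-Glo luminescence then reported cell viability in the same wells.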

[2] = qHTS assay to identify small molecule agonists of H2AX (AID 1224845; active = well fitted activation curve with a large enough effect in the signal ratio in the repeat runs, not every such curve was filed as active; the % refers to the signal ratio; note: potency is the fitted concentration of half-maximal effect)
Summary of the method: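 Wild-type CHO-K1 cells plated overnight, then exposed 3 hr at 37C to compounds at 15 concentrations (0.76% DMSO). Lysed, then HTRF anti-pH2AX(S139)-cryptate/anti-H2AX-d2 detection after 24 hr at room temperature; emissions 665 and 620 nm.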

[3] = qHTS assay to identify small molecule agonists of the hypoxia (HIF-1) signaling pathway (AID 1224846; active = well fitted activation curve with a large enough effect in the signal ratio in the repeat runs, not every such curve was filed as active; the % refers to the signal ratio)
Summary of the method: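 Steps: seed ME-180 HRE-bla cells (2,000/well, 0.5% dialyzed FBS); incubate 5 hrs at 37C; pin-transfer compounds or DMSO; incubate 17 hrs; add LiveBLAzer B/G substrate CCF4-AM; measure reporter activation by FRET.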

[4] = qHTS RealTime-Glo MT Cell Viability Assay in HepG2 cells - 24 hour (AID 1224867); note: nearly all actives have a fitted effect of over 50% in size; note: potency is the fitted concentration of half-maximal effect
Summary of the method: (§1)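 HepG2 suspension premixed with RealTime-Glo reagents is plated at 600 cells per well and left 5 h at 37 C/5% CO2. Compounds in DMSO then go in, and bioluminescence reflecting viable cell number is recorded over 40 h.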

[5] = qHTS RealTime-Glo MT Cell Viability Assay in HEK293 cells - 32 hour (AID 1224868); note: nearly all actives have a fitted effect of over 50% in size; note: potency is the fitted concentration of half-maximal effect
Summary of the method: (§2)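 Reads taken at 0, 8, 16, 24, 32 and 40 h from the same wells. HEK293 cells (600/well) carried RealTime-Glo reagents from seeding, with compound added after a 5 h settle at 37 C.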

[6] = A CellTox Green Cytotoxicity Assay to monitor cytotoxicity in HEK293 cells - 0 hour (AID 1224869); note: nearly all actives have a fitted effect of over 50% in size
Summary of the method: (§3)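 Cytotoxicity was tracked continuously in HEK293 cells by a DNA-binding dye excluded from viable cells. Compounds were transferred in DMSO 5 h after seeding; fluorescence was recorded at intervals up to 40 h.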

[7] = qHTS RealTime-Glo MT Cell Viability Assay in HepG2 cells - 40 hour (AID 1224870); note: nearly all actives have a fitted effect of over 50% in size; note: potency is the fitted concentration of half-maximal effect
Summary of the method: (§4)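 HepG2 cells mixed with RealTime-Glo MT reagents (NanoLuc plus cell-permeant prosubstrate) were seeded at 600 cells/well, incubated 5 h at 37 C/5% CO2, then pinned with compounds in DMSO; nonlytic luminescence tracked viability during 40 h treatment.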

[8] = A CellTox Green Cytotoxicity Assay to monitor cytotoxicity in HEK293 cells - 40 hour (AID 1224871); note: nearly all actives have a fitted effect of over 45% in size; note: potency is the fitted concentration of half-maximal effect
Summary of the method: as §3

[9] = qHTS RealTime-Glo MT Cell Viability Assay in HepG2 cells - 8 hour (AID 1224873); note: nearly all actives have a fitted effect of over 55% in size; note: potency is the fitted concentration of half-maximal effect
Summary of the method: as §4

[10] = A CellTox Green Cytotoxicity Assay to monitor cytotoxicity in HEK293 cells - 24 hour (AID 1224875); note: nearly all actives have a fitted effect of over 45% in size; note: potency is the fitted concentration of half-maximal effect
Summary of the method: as §3

[11] = A CellTox Green Cytotoxicity Assay to monitor cytotoxicity in HepG2 cells - 16 hour (AID 1224876); note: nearly all actives have a fitted effect of over 45% in size; note: potency is the fitted concentration of half-maximal effect
Summary of the method: (§5)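 Real-time, homogeneous cytotoxicity readout: dead-cell DNA staining by CellTox Green in HepG2 monolayers, fluorescence measured at timed intervals up to 40 h of continuous compound exposure.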

[12] = qHTS RealTime-Glo MT Cell Viability Assay in HepG2 cells - 32 hour (AID 1224877); note: nearly all actives have a fitted effect of over 55% in size; note: potency is the fitted concentration of half-maximal effect
Summary of the method: as §1

[13] = A CellTox Green Cytotoxicity Assay to monitor cytotoxicity in HepG2 cells - 24 hour (AID 1224878); note: nearly all actives have a fitted effect of over 45% in size; note: potency is the fitted concentration of half-maximal effect
Summary of the method: as §5

[14] = A CellTox Green Cytotoxicity Assay to monitor cytotoxicity in HepG2 cells - 40 hour (AID 1224879); note: nearly all actives have a fitted effect of over 40% in size; note: potency is the fitted concentration of half-maximal effect
Summary of the method: as §5

[15] = qHTS RealTime-Glo MT Cell Viability Assay in HEK293 cells - 0 hour (AID 1224880); note: nearly all actives have a fitted effect of over 45% in size; note: potency is the fitted concentration of half-maximal effect
Summary of the method: (§6)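 Nonlytic bioluminescent viability monitoring. HEK293 at 600 cells/well with reagent; 5 h settle; compound transfer by pintool; plates held at 37 C and read at set time points.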

[16] = qHTS RealTime-Glo MT Cell Viability Assay in HEK293 cells - 40 hour (AID 1224874); conditions: RealTime-Glo luminescence; max response: stronger effect = lower value; note: nearly all actives have a fitted effect of over 50% in size; note: potency is the fitted concentration of half-maximal effect
Summary of the method: as §6

[17] = qHTS assay to identify small molecule agonists of H2AX - cell viability counter screen (AID 1224847; calls by dose curve; note: nearly all actives have a fitted effect of over 30% in size; note: potency is the fitted concentration of half-maximal effect)
Summary of the method: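 Viability of CHO-K1 (wild type) cells after 3 hr compound exposure was measured by CellTiter-Glo luminescence.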

[18] = qHTS assay to identify small molecule antagonists of the estrogen related receptor (ERR) signaling pathway from Tox21 library (AID 1224848); note: nearly all actives have a fitted effect of over 50% in size; note: potency is the fitted concentration of half-maximal effect
Summary of the method: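 Cells: ERR line, 2,000/well; 6 h preincubation 37 C/5% CO2. Cpd in DMSO via pin tool; 18 h, 37 C. ONE-Glo, 30 min RT, luminescence.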

[19] = qHTS RealTime-Glo MT Cell Viability Assay in HEK293 cells - 16 hour (AID 1224872); note: nearly all actives have a fitted effect of over 50% in size; note: potency is the fitted concentration of half-maximal effect
Summary of the method: as §2
% is set by controls: 0 for no effect and ±100 for the full control effect.

CCOP(=S)(OCC)SCn1c(=O)oc2cc(Cl)ccc21
inactive: Potency [1] | Potency [2] | outcome [3] | Potency [4] | Potency [6] | Potency [7] | Potency [8] | Potency [9] | Potency [10] | Potency [11] | Potency [12] | Potency [13] | Potency [14] | Potency [15]
active: Potency [5] 29.5 µM

Oc1ccc(Cl)cc1Cc1ccccc1
inactive and 15.7 µM (active): Potency [13]
inactive and 19.7 µM (active): Potency [14]
inactive: Potency [2] | Potency [6] | Potency [7] | Potency [15]
active: Potency [5] 21.9 µM and 19.7 µM | Potency [8] 11 µM and 21.3 µM | Potency [16] 21.9 µM and 27.9 µM | Potency [10] 8.71 µM
49.6 µM (active) and inactive: Potency [1] | Potency [9]
inactive and 49.6 µM (active): Potency [4] | Potency [12]
inactive and 33.1 µM (active): Potency [11]

CCC(=O)Nc1ccc(Cl)c(Cl)c1
active: Potency [5] 44.5 µM
inactive: Potency [1] | Potency [2] | outcome [3] | Potency [4] | Potency [6] | Potency [7] | Potency [8] | Potency [9] | Potency [10] | Potency [11] | Potency [12] | Potency [13] | Potency [14] | Potency [15]

CC(C)Nc1ccc(Nc2ccccc2)cc1
inactive and 49 µM (active): Potency [11]
active: Potency [17] 50.3 µM and 89.8 µM | Potency [18] 15.3 µM and 48.6 µM | Potency [4] 54.7 µM and 49 µM | Potency [5] 17.3 µM and 19.5 µM | Potency [8] 48.8 µM and 49 µM | Potency [9] 48.8 µM and 38.9 µM | Potency [16] 17.3 µM and 17.4 µM | Potency [10] 48.8 µM and 54.9 µM | Potency [12] 54.7 µM | Potency [13] 43.6 µM | Potency [14] 43.6 µM | Potency [15] 7.73 µM and 19.5 µM
inactive: Potency [6]

c1ccc2c(c1)Nc1ccccc1S2
active: Potency [5] 11 µM and 13.4 µM | Potency [19] 6.92 µM and 12 µM | Potency [16] 14.3 µM and 13.4 µM
inactive: Potency [1] | outcome [3] | Potency [17] | Potency [18] | Potency [4] | Potency [6] | Potency [7] | Potency [9] | Potency [10] | Potency [11] | Potency [12] | Potency [13] | Potency [14]

NC(=O)CN1CCCC1=O
inactive: Potency [1] | Potency [2] | Potency [17] | Potency [18] | Potency [4] | Potency [5] | Potency [6] | Potency [7] | Potency [9] | max response [16] 3.12% and 0.0955% | Potency [10] | Potency [11] | Potency [12] | Potency [13] | Potency [14] | Potency [15]

CCC[CH2][Sn]([Cl])([CH2]CCC)[CH2]CCC
active: Potency [1] 310 nM and 1.1 µM | Potency [2] 358 nM and 401 nM | Potency [17] 637 nM and 713 nM | Potency [4] 1.55 µM and 549 nM | Potency [5] 347 nM and 490 nM | Potency [7] 979 nM and 347 nM | Potency [8] 491 nM and 549 nM | Potency [9] 3.47 µM and 1.38 µM | Potency [16] 310 nM and 436 nM | Potency [10] 979 nM and 2.45 µM | Potency [11] 1.74 µM and 1.23 µM | Potency [12] 1.23 µM and 436 nM | Potency [13] 1.38 µM and 2.19 µM | Potency [14] 1.38 µM and 692 nM
inactive: Potency [6] | Potency [15]

CC(C)(O)C#N
inactive: Potency [1] | Potency [2] | outcome [3] | Potency [4] | Potency [5] | Potency [6] | Potency [7] | Potency [19] | Potency [9] | max response [16] 1.12% and 7.67% | Potency [10] | Potency [11] | Potency [12] | Potency [13] | Potency [14] | Potency [15]

CC(O)CN(CC(C)O)CC(C)O (stereo not drawn)
inactive: Potency [1] | Potency [2] | outcome [3] | Potency [4] | Potency [5] | Potency [6] | Potency [7] | Potency [9] | max response [16] 2.85% and 7.82% | Potency [10] | Potency [11] | Potency [12] | Potency [13] | Potency [14] | Potency [15]
